From PubChem BioAssay (NCATS)
Inconclusive results are not listed. Entries that show only a call come without a potency. Active and inactive are the calls of the source. The call rests on the fitted dose curve; in most records, active means well fitted inhibition curve with a large enough effect; inconclusive means small, poorly fitted or top-dose-only effect; inactive means flat fitted curve, though single readings scatter.

molecular target: Calcium and integrin-binding protein 1 (Homo sapiens) (UniProt Q99828); assay: Primary qHTS for Identification of Calcium Integrin Binding Protein 1 (CIB1) Competitor (AID 1508620); details: CIB1-GST / FITC-alphaIIb peptide fluorescence polarization; series mostly up to 114 µM; further: top concentration of the series differs between compounds
Sequence (Q99828 whole entry, looked up): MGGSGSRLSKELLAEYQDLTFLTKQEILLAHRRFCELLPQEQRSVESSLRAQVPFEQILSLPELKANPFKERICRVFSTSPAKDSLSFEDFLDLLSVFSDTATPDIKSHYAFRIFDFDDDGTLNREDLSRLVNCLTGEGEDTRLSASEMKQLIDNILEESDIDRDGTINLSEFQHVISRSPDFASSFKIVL
In short: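 Fluorescence polarization competition: GST-tagged CIB1 (1 uM final) preincubated with compound 15 min at room temperature, then FITC-labelled alphaIIb peptide (100 nM final) added. After 15 min at room temperature, polarization read at Ex 480/Em 540.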

SMILES	Potency
Brc1cnc2nc(SCc3ccncc3)[nH]c2c1	inactive
Cc1cc2c(s1)c1cnn(Cc3c(F)cc(F)cc3F)c(=O)c1n2C	inactive
Fc1cc(Nc2nc(-c3ccncc3)nc3ccccc23)ccc1-n1cncn1	inactive
Cc1noc(C)c1-c1ccc2ncnc(NCc3ccc(-c4ccccc4)cc3)c2c1	inactive
CC(=O)N[C@@H](Cc1ccc(O)cc1)C(=O)N[C@H](C(=O)N[C@@H](C)C(=O)N[C@H](C#N)CC(=O)O)C(C)C	inactive
Cn1nnnc1Sc1ncnc2scc(-c3ccc(N)cc3)c12	inactive
COc1ccc(OC)c(C2=Nn3c(nnc3-c3cccc(OC)c3OC)SC2)c1	inactive
O=C(O)Cc1cc(F)c(S(=O)(=O)N2CCN(S(=O)(=O)c3ccc4c(c3)OCCO4)CC2)cc1F	inactive
O=P(c1ccccc1)(c1ccccc1)c1cnc2ccccn12	inactive
Cc1cc(C)nc(NC(=S)N2CCN(c3ncnc4ccccc34)CC2)c1	inactive
N#Cc1ccc(C(=O)NCC(=O)OC(C(=O)Nc2cc(C(F)(F)F)ccc2Cl)c2ccccc2)cc1 (stereo not given)	inactive
O=[S+]([O-])(c1ccc2c(c1)OCCO2)N1CCN([S+](=O)([O-])c2cc(Cl)ccc2F)CC1	inactive
O=C1CCc2cc(S(=O)(=O)Nc3cccc(Br)c3)ccc2N1	inactive
O=S(=O)(c1ccc2c(c1)OCCO2)N1CCN(S(=O)(=O)c2ccc(Br)cc2F)CC1	inactive
CCOC(=O)c1ccc(-c2ccc3ncnc(N(C)Cc4sccc4C)c3c2)o1	inactive
CN1CCOc2ccc(S(=O)(=O)N3CCN(S(=O)(=O)c4c(F)cccc4F)CC3)cc21	inactive
COc1cccc(C2c3c(ncn(-c4ccccc4-c4ccccc4)c3=N)Oc3ccc4ccccc4c32)c1 (stereo not given)	inactive
COc1cc2ncnc(N(C)Cc3cccs3)c2cc1-c1ccc2c(c1)OCO2	inactive
COc1ccc2ncnc(NCc3cccs3)c2c1-c1ccc2c(c1)OCO2	inactive
Cc1cc2c(s1)c(C#N)c(C(=O)NCc1ccccc1F)n2C	inactive

SMILES	Potency
NCCC(=O)Nc1cccc(-c2nn3c(=O)cc(N4CCNCC4)nc3s2)c1	inactive
COc1ccc(C2Nc3ccccc3C(=O)N2Cc2ccccc2OC)cc1COc1c(C)cc(NC(C)=O)cc1C (stereo not given)	inactive
O=C1CCCC2=C1C(c1[nH]ncc1Cl)N=C(Nc1nccs1)N2 (stereo not given)	inactive
Cc1cc(-c2nnc3n2CCCCCC3)c(C)n1-c1ccccc1	inactive
O=C1CCCC2=C1C(c1cccc(Cl)c1)N=C(Nc1nc3ccccc3o1)N2 (stereo not given)	inactive
Cc1ccc(-c2ccc(=O)n(CC(=O)N(C)[C@@H](C)c3ccccc3)n2)cc1	inactive
CNc1oc(-c2cccc3c2OC(F)(F)O3)nc1C#N	inactive
O=c1c2ccccc2nc2sc(Nc3ccc(Oc4ccccc4)cc3)nn12	inactive
CC(=O)N1CCN(c2ccc(NCc3ccc(C)cc3)cc2)CC1	inactive
Cc1cccc2c1NC(=O)/C2=C/c1cc(Cl)c(O)c(Cl)c1	inactive
COc1cccc(CNc2ccc(S(=O)(=O)Nc3nccs3)cc2)c1O	inactive
CCOc1ccc(-c2csc(N3CCC(C(N)=O)CC3)n2)cc1	inactive
CN1CCN(c2ccc(NC(=O)c3cccs3)cn2)CC1	inactive
COc1ccc(C2c3c(nc(CCCc4ccccc4)[nH]c3=O)Oc3ccc4ccccc4c32)cc1OC (stereo not given)	inactive
O=C(O)c1ccc(-n2cccc2/C=C2\SC(=O)N(Cc3ccc(Br)cc3)C2=O)cc1	inactive
COc1ccc(NC(=O)c2cnn3c(C)cc(C)nc23)cc1OC	inactive
Cc1cc(C)nc(NC(=S)N2CCN(c3nc4ccccc4o3)CC2)c1	inactive
COc1cccc(C2=Nn3c(nnc3-c3ccc(OC)c(OC)c3)SC2)c1	inactive
Cc1ccc(NS(=O)(=O)c2ccc3c(c2)CCN(C(=O)C(F)(F)F)C3)cc1C	inactive
C=CCNc1oc(-c2cccc(F)c2)nc1C#N	inactive
